Shown are actives, neighbours in structure and some others; about 5.3% of the full set was active somewhere.
HCV inhibitor = inhibitors of hepatitis C virus infection; Huh7.5.1 HCVcc-Cre infection, luciferase reporter, 44 h; Potency, µM (top dose mostly 41.8 µM), for the others: top-dose activity change, negative = inhibition, usual class: inhibitors; hit rate 3.4% among 340,000; further: on the % scale 0 is the no-effect control and ±100 the full control effect
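Seed cells (1,000/well) for 4 h; treat with compound and infect with HCVcc-Cre, moi about 0.5. Incubate 44 h, then detect luciferase activity.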
Marburg entry inh = blocks Marburg virus binding to or entry into cells. AID 540276. hit rate 1.8% among 300,000. Marburg virus pseudotyped entry inhibition, cell reporter. Potency, µM (top dose mostly 37.8 µM), for the others: at the highest dose activity change, negative = inhibition, most hits filed as inhibitors; calls by dose curve; tested in HEK293 cells; further: on the % scale 0 is the no-effect control and ±100 the full control effect
VACV mCherry inh = vaccinia inhibition (mCherry reporter) | Vaccinia virus mCherry reporter infection, fluorescence | Potency, µM (doses to about 36.5 µM), for the others: at the top dose activity change, negative = inhibition, most hits filed as inhibitors | hit rate 0.63% among 310,000; calls by dose curve; tested in A549 cells; further: on the % scale 0 is the no-effect control and ±100 the full control effect; nearly all actives have a fitted effect of over 35% in size
Vaccinia Venus = vaccinia inhibition (Venus reporter). Vaccinia virus Venus reporter expression, fluorescence. Potency, µM (highest dose often 36.5 µM), without a hit: at the top dose activity change, negative = inhibition, most hits filed as inhibitors. hit rate 0.46% among 330,000; calls by dose curve; tested in A549 cells; further: on the % scale 0 is the no-effect control and ±100 the full control effect; nearly all actives have a fitted effect of over 30% in size
Lassa entry inh = Lassa virus entry inhibition; Lassa virus pseudotype entry inhibition, cell reporter; hit rate 1.2% among 300,000; Potency, µM (top dose mostly 37.9 µM), inactives show at the top dose activity change, negative = inhibition, usual class: inhibitors; calls by dose curve; tested in HEK293 cells; further: on the % scale 0 is the no-effect control and ±100 the full control effect; nearly all actives have a fitted effect of over 50% in size
FMDV inh = blocks foot and mouth disease virus | FMDV antiviral cell-based qHTS | Potency, µM (highest dose often 57.9 µM), for the others: top-dose activity change, negative = inhibition, most hits filed as inhibitors | hit rate 1.2% among 410,000; calls by dose curve; tested in HEK293T cells; further: read-out not given here; on the % scale 0 is the no-effect control and ±100 the full control effect; nearly all actives have a fitted effect of over 45% in size
HCV inh confirm = confirmation of hepatitis C virus inhibitors. hit rate 78% among 640. Potency, µM (top dose mostly 41.8 µM), inactives show at the top dose activity, negative = inhibition, most hits filed as inhibitors. HCVcc-Cre infectious virus cell assay, luciferase, inhibition. shares compounds with HCV inhibitor; further: nearly all actives have a fitted effect of over 80% in size
HCV host tox = host cell cytotoxicity counter-screen for HCV inhibitors; Potency, µM (titrated, usually from 41.8 µM), inactives show top-dose activity change, negative = cytotoxicity, hits mostly inhibitors; shares compounds with HCV inhibitor; HCV host cell line cytotoxicity counterscreen; hit rate 22% among 640;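 further: 44 h compound exposure; on the % scale 0 is the no-effect control and ±100 the full control effect; nearly all actives have a fitted effect of over 55% in size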
Numbers without * were called inactive; i = inactive; ? = inconclusive; nt = no result shown; [ ] = remark or other dose. Unless noted, the call rests on the fitted dose curve; in most records, active means well fitted curve in the direction sought with a large enough effect; inconclusive means small, poorly fitted or top-dose-only effect, or another doubt; inactive means no such curve, though single readings can be large; an effect the other way counts as inactive or inconclusive. Potency means the concentration at half of the fitted maximal effect.

SMILES	HCV inhibitor	Marburg entry inh	VACV mCherry inh	Vaccinia Venus	Lassa entry inh	FMDV inh	HCV inh confirm	HCV host tox
CC(C)NC(=O)N(C)C[C@H]1Oc2c(NC(=O)Cc3ccccc3)cccc2C(=O)N([C@H](C)CO)C[C@@H]1C	9.8%	nt	i	-15.9%	nt	73.4%	nt	nt
O=C(NNc1ccnc2cc(Cl)ccc12)C1CCCCC1	2.82µM*	?	-1.3%	-10.4%	-4.4%	?	0.887µM*	1.58µM*
CNc1nc(NCCOc2ccccc2Cl)c2sccc2n1	nt	nt	i	?	nt	?	nt	nt
COc1ccc(C(=O)NC2CCCc3c2cnn3-c2ccccc2F)cc1OC (centres undefined)	4.47µM*	nt	nt	nt	nt	?	7.05µM*	?
COCCN(C(=O)COC(=O)c1cc2c(s1)CCC2)c1c(N)n(Cc2ccccc2)c(=O)[nH]c1=O	?	?	-12.9%	-7.2%	0.0%	-9.7%	-25.8%	28.4%
COc1ccc(-c2sc3ccc(N4CCOCC4)cc3c2C#CCO)cc1	3.16µM*	nt	-16.1%	?	nt	15.8µM*	4.45µM*	4.99µM*
CC(C)(c1cc(Cl)c(O)c(CN2CCOCC2)c1)c1cc(Cl)c(O)c(CN2CCOCC2)c1	3.16µM*	?	-20.0%	4.1%	?	-20.9%	6.28µM*	45.0%
CC[C@H]1SC2=NC(C)=C(C(=O)OCCOC)[C@@H](c3ccc(C(=O)OC)cc3)N2C1=O	nt	-19.4%	nt	nt	nt	nt	nt	nt
CCN1CCN(c2cc(C)c3cc(NC(=O)c4cc(OC)cc(OC)c4)ccc3n2)CC1	2.24µM*	?	-28.9%	-26.4%	?	14.2%	25µM*	22.3µM*
COC(=O)CC=C[C@@H](C)[C@@H](C=NOC[C@@H](O)[C@H]1O[C@@H]2OC(C)(C)O[C@H]2[C@@H]1O)OC	nt	21.9%[14.2 µM]	nt	nt	?	nt	nt	nt
CCc1ccccc1NC(=S)/N=C(\N)Nc1nc(C)c2cc(C)ccc2n1	?	?	?	?	?	-8.7%	9.95µM*	?
O=C(c1cc(COc2ccc3ncccc3c2)on1)N1CCC[C@H]1CO	?	-21.1%	-11.0%	-17.0%	?	-11.0%	7.91µM*	14.1µM*
COc1ccc(C(=O)c2ccc(N(C)C)cc2)c2ccccc12	?	?	?	?	?	nt	-22.4%	-18.8%
COc1ccc(/C=C/C(=O)Nc2cccc(S(=O)(=O)N3CCOCC3)c2)cc1OC	?	?	-5.7%	-23.3%	?	?	nt	nt
O=C(NCCN1CCC(Cc2ccccc2)CC1)C1CCN(S(=O)(=O)N2CCC3(CC2)OCCO3)CC1	6.31µM*	?	nt	nt	-21.3%	?	?	-18.2%
COc1ccc([N+](=O)[O-])cc1NC(=O)c1ccco1	?	5.3%[46.1 µM]	-3.2%	-7.1%	nt	-17.0%	?	17.7%
COc1ccc(-c2cc3nc4n(c(=O)c3s2)CCCCC4)cc1	?	?	-13.6%	-3.8%	3.7%[46.1 µM]	-8.8%	nt	nt
C/C(=N\NC(=O)C(C)n1nc(C)c([N+](=O)[O-])c1C)c1ccccc1O (centres undefined)	2.51µM*	9.2µM*	?	?	13µM*	-13.9%	7.91µM*	?
N#Cc1ccc2c(c1)C[C@]1(CCCCN3C(=O)c4ccccc4C3=O)Oc3cc(-c4ccccc4)oc(=O)c3[C@H]2O1	nt	20.6%[14.2 µM]	nt	nt	nt	nt	nt	nt
c1ccc(-c2cccc(-c3ccccn3)n2)nc1	5.62µM*	2.06µM*	nt	nt	2.06µM*	9.5%	3.53µM*	3.53µM*
COc1cccc(NC(=O)CN(c2cccc(OC)c2)S(C)(=O)=O)c1	19.1%	-10.5%[46.1 µM]	i	-8.4%	6.9%	-2.7%	nt	nt
COC(=O)C/C=C/[C@@H](C)[C@H](NC(=O)OCC(Cl)(Cl)Cl)c1cccc(OC)c1	nt	-7.5%[14.2 µM]	nt	nt	nt	nt	nt	nt
CN(C)c1ncc2nc(-c3ccccc3)c(=O)n(C[C@H]3CCCO3)c2n1	nt	nt	nt	nt	nt	3.8%	nt	nt
O=C(NCc1nnnn1-c1ccc(F)cc1)c1ccc([N+](=O)[O-])o1	?	?	?	-30.0%	1.9%	-19.6%	nt	nt
Cc1ccc2c(c1)c1c(n2CC(O)CNC2CCCCC2)CCCC1 (centres undefined)	4.47µM*	nt	?	?	nt	-26.5%	12.5µM*	-96.6%
SMILES	HCV inhibitor	Marburg entry inh	VACV mCherry inh	Vaccinia Venus	Lassa entry inh	FMDV inh	HCV inh confirm	HCV host tox
COC(=O)c1c(NC(=O)Cc2cccs2)sc2c1CCCC2	5.01µM*	?	i	-28.0%	?	5.3%	12.5µM*	?
CCn1c(-c2ccccc2F)nc2cc(NC(C)=O)cc(C(=O)N(C)Cc3ccccn3)c21	nt	nt	i	-24.5%	nt	-12.2%	nt	nt
Cc1cc(=O)n2c3ccccc3n(CC(O)CN3CCCC3)c2c1C#N (centres undefined)	2µM*	-28.0%	10.9%	2.0%	?	nt	12.5µM*	-21.7%
CC1CCN(CCCCOc2ccccc2-c2ccccc2)CC1	?	2.31µM*	?	?	2.06µM*	0.0%	19.9µM*	-28.2%
Cc1cc(N2CCN(Cc3nc(-c4ccc(Cl)cc4)oc3C)CC2)cc(C)n1	2.24µM*	3.98µM*	-27.1%	?	?	-29.9%	9.95µM*	?
CC(C)=CCCC(C)=CCON=C1C[C@@H](O)[C@@H](O)[C@@H]2[C@H]3C(=O)N(Cc4ccc5c(c4)OCO5)C(=O)[C@@H]3CC[C@H]12	nt	-16.6%[14.2 µM]	nt	nt	?	nt	nt	nt
COc1cccc(CNC(=O)c2cc(S(=O)(=O)N3CCOCC3)cn2C)c1	5.8%	nt	8.5%	6.0%	nt	0.0%	nt	nt
COC(=O)[C@@H]1CCCN1C(=O)c1c(OC)cc(=O)n2c1CCN(Cc1ccc3cccnc3c1)CC2	nt	nt	-0.8%	-10.6%	nt	1.6%	nt	nt
CN(C)CC/C=C1/c2ccc(F)cc2Sc2ccc(Cl)cc21	8.91µM*	12.6µM*	-0.5%[7.34 µM]	3.2%[7.34 µM]	?	-13.6%	14.1µM*	17.2%
CN(Cc1ccccc1)C(=O)c1ccc(NC(=O)Cc2cccc(NC(=O)C3CCCN(C(=O)CCc4ccccc4)C3)c2)cc1 (centres undefined)	?	nt	-13.8%	?	nt	?	nt	nt
CC(C)=CCC/C(C)=C/CNC(=O)C[C@H]1C[C@H](C(=O)N2CCCCC2)[C@@]2(C)c3[nH]c4cc(CCC(=O)N(C)C)ccc4c3CCN2C1=O	7.94µM*	nt	-21.1%	?	nt	0.0%	25µM*	?
CCN(CC)CCNC(=S)Nc1ccc2nc(N3CCCC3)cc(C)c2c1	2µM*	4.11µM*	nt	nt	?	-11.5%	7.05µM*	-23.1%
Cc1ccc(-c2nnc(Nc3cccc(Cl)c3)c3ccccc23)cc1S(=O)(=O)NCC1CCCO1 (centres undefined)	nt	-26.1%[46.1 µM]	-20.6%	-21.6%	?	58.0%	nt	nt
Cc1ccc(NC(=O)CSc2nc3n[nH]c(C)c3c(=N)n2-c2ccccc2C)cc1C	nt	nt	-19.3%	-13.1%	?	?	nt	nt
Cc1ccc(Nc2nc(N)c3ccccc3n2)cc1C	?	nt	nt	nt	nt	-61.8%	nt	nt
CCOC(=O)c1ccc(NC(=O)c2c(NCc3sccc3C)sc3c2CCCCC3)cc1	nt	nt	-5.8%	17.5%	-18.7%[46.1 µM]	28.6%	nt	nt

Assay outcomes (PubChem BioAssay)
